107 sequences from PubChem BioAssay AID1508600 (Functional Genomics Laboratory (NCATS/FGL), 2020) can be followed below.

Hit rate of the full screen: of about 53,000 sequences, about 3,700 (7%) were called active. The sample as a whole holds a higher share of actives than the screen did. Values without a mark were called inactive.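 Rule for the calls: active = gene knockdowns whose robust z-score for IL-1 alpha signal is at least 2 or at most -2, so actives lie on both sides; inactive = the rest.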

The test in a line: Components of the Cytosolic LPS Sensing Pathway: Gene Identification via Genome-wide siRNA Screen.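 Note: robust z of the log signal after scaling to non-targeting control siRNA wells of the plate.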 As to conditions: RAW264.7 macrophages, IL-1a HTRF, actives lie on both sides, screened at 100 nM (by protocol), cells primed 5 h with Pam3CSK4 first. The method, boiled down:
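RAW264.7 mouse macrophages reverse-transfected with single siRNAs (100 nM final) for 48h, primed with Pam3CSK4 for 5 hours, then transfected with LipidA for 24 hour. Supernatant IL-1a read by HTRF; values normalized to negative-control median, log-transformed robust z-scores.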
On to GGUAAAGCCUUUCAGGAAGTT against Tmem80, for which the z-score is -0.946. As to GGUACAUGAUUACCAGCCUTT against Sdk2, the z-score is -2.26 (active).

Take GGUUAUCGGUUGUACAUAUTT against Chd3: the z-score was 1.03.

As to CCUUAUUUAGCUAAGCAGATT against Ran, the z-score was -2.95 (active). For the sequence GCAUUACUUGAGCAAAACATT against Zfp654, the z-score is -0.854. The value for GGCUAAAAUAAGCAAUCUGTT against Optc was -1.35; that for CCACGAUAGCACCUAUUUUTT against Gucy2c was -0.405. For CGCUGAAAGUGAACGUAGGTT against Kcnv2, the z-score is -1.14. For CAAACCUUGUUGCCAUGACTT against Olfr406, the z-score was 0.0688. Consider GGACAAACCUUGGAAGAUUTT against Ccdc166, for which the z-score is -0.24.

GCCAACGCAGCAAAAGCUCTT against Rsrp1: the z-score is 0.0495. As to CCUUUUUCUGGAUUGGAAUTT against Klrd1, the z-score was -0.00525. On to CCCAUACUGUCACUUUAAGTT against H2bc8, for which the z-score was -2.23 (active).

Regarding CCCUAUGGACUGAGUUUGUTT against Olfr183, the z-score was -0.036. On to CCGAACAGAGGAAGAAGGCTT against Olfr816, for which the z-score was 0.281. Regarding GGUUCCAUGAGAAAAGGUUTT against F2r, the z-score is -1.45. Turning to GCAUUUCGACGCGGCUUUUTT against Snapc1, the z-score is 0.617.

Consider GGACCGAUUAAGGAAGGAATT against Ppp1r1a, for which the z-score was 2.49 (active). To GGUGUGGAGUAUGUAUGCUTT against Aplp1 belongs -1.11; to GGAAUAUCCAGUAUUGAUUTT against Cd180, -0.396; to GGAAUUGGUCUAUAUGCGUTT against Il2ra, -1.02. As to GCAAGUAGCAUCUCUGAUUTT against Nfs1, the z-score was 1.03. With GGACAACGAGUGUCUGGGUTT against Cx3cr1, the z-score was 4.8 (active). Take GACCAUCUCCUUUACGGGCTT against Olfr71: the z-score was 0.133. On to GCUAAGAUUCCUUCCAGUATT against Adm2, for which the z-score was 0.98.

Regarding GGCUUUGACCCGAAAAGAATT against Tut4, the z-score is -0.0161. On to GCAGUCCAAAAAAUUCGGUTT against Stox2, for which the z-score was -2.15 (active). On to GGUAAAAAAUGCUUUCAACTT against Olfr1008, for which the z-score is 0.696. Regarding CCAUGACAUUUCCUAAGUUTT against Sall3, the z-score is -0.2. To CCGGUAAUGAGUUCAAGUGTT against Arsa belongs 1.12; to GGAGACUUAUAACAUGUUUTT against Habp2, 2.19 (active). In the case of GGAGAGUACAGACACUGAGTT against Masp2, the z-score is -0.22.

Consider GCCGUUGCCUUUCAAGGGATT against Inhbe, for which the z-score is -0.112.

In the case of GCAGUUAUAUGCUCAAGAUTT against Pik3r3, the z-score was 0.0211. For the sequence CCUAAUUUCCUAGAUCUUCTT against Rtp1, the z-score is -0.439.

On to GGUUUGAUCUCAUUUUCCUTT against Mcm4, for which the z-score is 2.92 (active). On to GGAAACGUGGGCAUGAUCATT against Olfr944, for which the z-score is -0.239. For GGAAGAUUUCUUCAAACGCTT against Lhx4, the z-score was -0.167. As for GCAAAUUCACCGGAAAAUGTT against Sorbs3, the z-score is 1.04.

As for GGAACCAACAGAGAAAACUTT against Hr, the z-score is 0.317.

For the sequence CCCGCAACAAUAAACCUGATT against Yif1b, the z-score is -1.36. For GGCUUUGAACACCAGUGAATT against Rpp21, the z-score is -0.453.

In the case of GAAGCAGAACUUGAGCAAGTT against Phgdh, the z-score is 2.07 (active). Take CGUACCAUGUAAAUUCUAUTT against Impa1: the z-score is 0.843. To GGAAGAAUGUAAGUAUACCTT against Zscan12 belongs 1.68; to GGAGCUCAAACAGGAGAACTT against Lhfpl4, 0.383; to GGACCAUCUCUGAUGAACCTT against Fhdc1, 0.439. On to GGAUUUUGUUUCAGGUGGATT against Itgb8, for which the z-score is 1.78.

Take GGCUCUGGGUGGUAUUCAUTT against Slc5a2: the z-score was -0.637. For the sequence GGGCAGGUGGAUGUGGAAATT against Ryr2, the z-score was 0.546. For the sequence CCUUAUUUUACGGAACUGCTT against Olfr1018, the z-score is 2.11 (active). As to GGAGAUCACUAUGUUCUGATT against Ivd, the z-score was 1.46. Take “CGCACAUGAAGCCACAUAUTT against Plekhb1”: the z-score was -0.176. Consider “GUUCUAGGCCUCCUGAAGCTT against Dohh”, for which the z-score was -0.808. In the case of “GGAGGAUGAGAUGAUGCCATT against Sez6l2”, the z-score is -2.19 (active). GCUCGAGAAGAGUUUGUUATT against 1700030J22Rik: the z-score is 0.933. As for GGCCUACCACCUUCAGAAGTT against Rpl37, the z-score was 2.01 (active).

Consider GCGACUACAAGGAUACCCUTT against Krt71, for which the z-score was 0.169. As to CCACCCUCUUCAUAACAGUTT against Med27, the z-score is -0.82. To GGGAGCAAAAGCUUUACUUTT against Prl3c1 belongs 2.25 (active); to GGACAAGAAGGCAAAUUAGTT against Arhgap9, 0.366; to GGGAGAGACAGAAAGCUUUTT against Olfr213, 1.61.

In the case of CGAAGUGACAAUAAAUCAGTT against Snapc5, the z-score is -0.0661. On to GCUGGUUUUGAACUGUACATT against Flt4, for which the z-score was 0.155. For the sequence GGGUGGACCUUCGGAAUUATT against Mrpl23, the z-score was 1.52.

Take GGUGGUUAAAUGGUUUUAATT against Prkg2: the z-score is 1.98. In the case of GGACCAUUCUGGCUACUCATT against Ankrd34b, the z-score was -2.17 (active). “GGAAAUGUGGAGAGAAAAUTT against P2ry4”: the z-score is 1.02.

As for GGACAACAGCAAAACAUCUTT against Atoh1, the z-score is -0.757. Regarding CCUCUAUGUGAGAUUUGAGTT against Mamdc2, the z-score was -0.917. The value for GGAAGGUUUGUUUUGUUUGTT against Slc24a3 was 0.0291; that for GGGUGAAAGAAAGAAAGAATT against Plp1 was -0.883; that for GGAAAAGCAAGAGGAAAGATT against Ifnb1 was 2.39 (active). Consider GGUCAAGACGGUCUACCGATT against Rab3d, for which the z-score is -0.571. To GGAAGAACUAGAGUCAUAUTT against Eps8l1 belongs -0.0721. Regarding GGUUCCUCUCAAAAUUCAATT against Gprc6a, the z-score was 3.13 (active).

On to GGUGUUUUAUACACUCUGUTT against Mgme1, for which the z-score was -1.85. Regarding AGACUGGGUUGUGAAGAUATT against 4930563M21Rik, the z-score was -1.68. Regarding GCAGAUGUACUCUAAGGGUTT against Adam23, the z-score is 1.17. For the sequence GGAAGAUCCAUUUAAUGUATT against Eps15, the z-score is 1.14. For GGUCGUGUUCGAGCAAACCTT against Tpi1, the z-score was -0.725. With GCUCUCGUAGACUGCUAUATT against Ppp1r14c, the z-score was 2.13 (active).

Consider GGAGAUUAGUUACUUCCAGTT against Slc1a7, for which the z-score was 3.5 (active).

As for GCUAAUUGUUCACUAAAGGTT against 1700029H14Rik, the z-score was 0.655. As for GGAGAGAAGAUCAUUUCAATT against Ncam2, the z-score was 2.38 (active). On to GGUUGUGCACAGCAGUGUUTT against Crct1, for which the z-score is -0.716.

As for CGGUCAACAUCAAUGGUAATT against Gkn1, the z-score was -1.28. Turning to GGACACAUGGUGUUGACCATT against Parp12, the z-score is 0.0379.

GGUCUUGGAGUUGCUAAUUTT against Med4: the z-score is 2.63 (active). The value for GCUGCUCGAUUGCUUUCCATT against 4930429B21Rik was 0.411.

With CGACCAGUCACAAUGGUUATT against Edil3, the z-score was 1.43.

For the sequence GGAUGAAGGCCAUUCAAACTT against Hnrnpd, the z-score is 2.04 (active). As for GGAAAUACUCUCAUCAUCGTT against Olfr214, the z-score was -1.17. For CGUCUACCCGGAAUUUCAGTT against Sdha, the z-score is -1.42. Regarding GCAUUUCUACUGGAUUGUGTT against Luc7l2, the z-score is 0.0609. With GCGGUUUGUCUUCAACAAGTT against Il1b, the z-score was 0.22. To GCGGCGCAUGACUGAAAGATT against Chd8 belongs 0.86. On to GGCGGUUAGACAUUAUGGATT against Plac9a, for which the z-score is 1.25. For GGCUCCAAGUCUACACAACTT against Dnajc6, the z-score was 2.82 (active). Turning to “CGGCCUUCAUCUGCCUUUUTT against Olfr1222”, the z-score was 0.475. With GCCUGGAGACUACAUAUCCTT against Cdc20, the z-score is -2.09 (active).

In the case of GCUCCUACUGUCCAGCAAUTT against Dusp18, the z-score is -0.642.

GGGUUUCCAAGAAGGAAGCTT against Utp25: the z-score is 0.852. As to GGCUCACACUCCUGUUAAUTT against Fam20c, the z-score is -1.02. Regarding GCAGAUGUAAAUAGCAAAATT against Apc, the z-score was 0.955. For GCAAGUUGUCAAAUCUAAATT against Tspan13, the z-score was 1.42. The value for GGUCUACUGACUCAAAGUCTT against Mrps33 was 2.2 (active).
